Test results taken from PubChem BioAssay (Tox21).
Inconclusive results are not listed. Unmarked numbers belong to inactive results. Activity calls are given as the source filed them. Calls come from the whole dose curve.

test: qHTS assay for small molecules that induce genotoxicity in human embryonic kidney cells expressing luciferase-tagged ATAD5 - cell viability (AID 651634); details: HEK293T ATAD5-luc cells viability, CellTiter-Fluor, 15.5 h; series mostly up to 83.3 µM; activity, negative = cytotoxicity: at the top concentration; note: nearly all actives have a fitted effect of over 25% in size
Source text: National Center for Advancing Translational Sciences [NCATS]
NIH Chemical Genomics Center [NCGC]
U.S. Environmental Protection Agency [EPA]
National Institutes of Environmental Health Sciences [NIEHS]
National Toxicology Program [NTP]
U.S. Food and Drug Administration [FDA]
Enhanced Level of Genome Instability Gene 1 (ELG1; human ATAD5) protein levels increase in response to various types of DNA damage. Using a luciferase reporter-gene tagged with ElG1, a cell-based assay [developed by Kyungjae Myung, NHGRI, NIH] was used to measure the induction of ATAD5 in human embryonic kidney cells (HEK293T). So, increase in luciferase activity can be used to identify the compounds that cause genetic stress. In addition to genotoxicity, these cells were also used to test for cytotoxicity by measuring the protease activity within live cells.
Tox21 Assay Protocol Summary:
For cytotoxicity screening, 2,000 cells in 5 uL/well were dispensed into white, solid-bottom 1536-well plates using a Multidrop Combi (Thermo Scientific) dispenser. Following transfer of 23 nL compound or DMSO vehicle by a pin tool, the plates were incubated 15.5 hr at 37C and 5% CO2. 1 ul CellTiter-Fluor reagent (Promega, Madison, WI) was then added to each plate and following 30 min incubation at 37C, fluorescence intensity was quantified on a ViewLux CCD-based plate reader.
% is set by controls: 0 for no effect and ±100 for the full control effect; potency is the fitted concentration of half-maximal effect.

Going from `CCCC1C(=O)N2C(N(C)C)=Nc3ccc(C)cc3N2C1=O` (stereo not given) to `Cc1cc(C(=O)NNCc2ccccc2)no1`, the “activity, negative = cytotoxicity” value rises from -7.43% [at 39.1 µM] to -4.78% [at 39.1 µM].

First: CC1(C)S[C@@H]2[C@H](NC(=O)C(N)c3ccccc3)C(=O)N2[C@H]1C(=O)OC1OC(=O)c2ccccc21 (stereo not given in full)
Second: Clc1ccc(COC(Cn2ccnc2)c2ccc(Cl)cc2Cl)c(Cl)c1 (stereo not given)
The “activity, negative = cytotoxicity” value of the first is lower: -12.3% [at 39.1 µM] for the first, -10.1% [at 39.1 µM] for the second.

For `CO[C@H]1C[C@H](O[C@H]2[C@H](C)[C@@H](O[C@@H]3O[C@H](C)C[C@H](N(C)C)[C@H]3OC(C)=O)[C@@H](C)C[C@]3(CO3)C(=O)[C@H](C)[C@@H](OC(C)=O)[C@@H](C)[C@@H](C)OC(=O)[C@@H]2C)O[C@@H](C)[C@@H]1OC(C)=O`, the “activity, negative = cytotoxicity” value was -15.8% [at 39.1 µM].

Compared with `CCCCC(O)c1ccccc1` (stereo not given), `CCCCCc1ccc(C)cc1O` is lower in “activity, negative = cytotoxicity” value: 5.63% for the first, -17.4% for the second.

Going from `CNC(=O)[C@H](Cc1c[nH]c2ccccc12)NC(=O)[C@@H](CC(=O)NO)CC(C)C` to `CC1(C)S[C@@H]2[C@H](NC(=O)Cc3ccccc3)C(=O)N2[C@H]1C(=O)O`, the “activity, negative = cytotoxicity” value rises from -18.8% to -7.04%.

Compared with `C[C@]12C=CC(=O)N[C@@H]1CC[C@@H]1[C@@H]2CC[C@]2(C)[C@@H](C(=O)Nc3cc(C(F)(F)F)ccc3C(F)(F)F)CC[C@@H]12`, `CC(C)CCC[C@@H](C)[C@H]1CC(=O)C2=C3CC[C@H]4C[C@@H](O)CC[C@]4(C)[C@H]3CC[C@@]21C` is lower in “activity, negative = cytotoxicity” value: 19.4% for the first, -4.65% for the second.

First: NCCCC[C@H](NC(=O)[C@@H]1CCCN1C(=O)[C@@H]1CSSC[C@H](N)C(=O)N[C@@H](Cc2ccccc2)C(=O)N[C@@H](Cc2ccccc2)C(=O)N[C@@H](CCC(N)=O)C(=O)N[C@@H](CC(N)=O)C(=O)N1)C(=O)NCC(N)=O
Second: O=C(OC[C@H]1O[C@](O)(COC(=O)c2cccnc2)[C@@H](OC(=O)c2cccnc2)[C@@H]1OC(=O)c1cccnc1)c1cccnc1
The “activity, negative = cytotoxicity” value of the first is lower: 5.23% for the first, 6.39% for the second.

Compared with `CCCCC(F)(F)[C@@]1(O)CC[C@H]2[C@@H](CC(=O)[C@@H]2CCCCCCC(=O)O)O1`, `CC1C(=O)CC2C3(C)CCC2(C(C)C(=O)O)C(=O)C13` (stereo not given) is higher in “activity, negative = cytotoxicity” value: -2.91% for the first, 10% for the second.

First: CC(C)(C)C1(O)CCN2CC3c4ccccc4CCc4cccc(c43)C2C1 (stereo not given)
Second: CCC(=O)NCCC1CCc2ccc3c(c21)CCO3 (stereo not given)
The “activity, negative = cytotoxicity” value of the first is lower: -19.7% for the first, 4.56% for the second.

First: CC(C)c1nc(N(C)S(C)(=O)=O)nc(-c2ccc(F)cc2)c1/C=C/C(O)CC(O)CC(=O)O (stereo not given)
Second: CC(C)NCC(O)COc1ccccc1-n1cccc1 (stereo not given)
The “activity, negative = cytotoxicity” value of the first is lower: 0.894% for the first, 13.6% for the second.

Compared with `CO[C@H]1O[C@@H]2O[C@@]3(C)CC[C@H]4[C@H](C)CC[C@@H]([C@H]1C)[C@@]24OO3`, `CO[C@H]1C[C@H](O[C@@H]2/C(C)=C/C[C@@H]3C[C@@H](C[C@]4(CC[C@H](C)[C@@H](C5CCCCC5)O4)O3)OC(=O)[C@@H]3C=C(C)/C(=N/O)[C@H]4OC/C(=C\C=C\[C@@H]2C)[C@]43O)O[C@@H](C)[C@@H]1O` is higher in “activity, negative = cytotoxicity” value: 6.03% for the first, 15% for the second.

First: NC(=O)C[C@@H](N)C(=O)O
Second: O=C(O)[C@@H](O)[C@H](O)[C@H](O)[C@@H](O)C(=O)O (tested in a mixture with another compound)
The “activity, negative = cytotoxicity” value of the first is higher: 15.2% for the first, 10.7% for the second.

Compared with `O=[N+]([O-])c1c(Cl)cccc1-c1c[nH]cc1Cl`, `CCCCOC(=O)C(=O)Nc1cccc(-c2nn[nH]n2)c1` is higher in “activity, negative = cytotoxicity” value: -19.5% for the first, -3.31% for the second.

Compared with `CCN(CC)CCOC(=O)c1ccc(N)cc1Cl`, `CC1(C)N=C(N)N=C(N)N1c1ccc(Cl)cc1` is lower in “activity, negative = cytotoxicity” value: 20.4% for the first, 9.38% for the second.

First: FCOC(C(F)(F)F)C(F)(F)F
Second: CCOC(=O)C1=C[C@@H](OC(CC)CC)[C@H](NC(C)=O)[C@@H](N)C1
The “activity, negative = cytotoxicity” value of the first is higher: 11.7% for the first, -12.2% for the second.

Going from `O=C1O[C@H]2[C@H](O)[C@@H]1OC(O)[C@H]2O` (stereo not given in full) to `COC1=C(C(=O)O)N2C(=O)[C@@H](NC(=O)[C@H](N)C3=CCC=CC3)[C@H]2SC1`, the “activity, negative = cytotoxicity” value falls from 13% to -5.39%.

Compared with `COc1cc(NCCCC(C)N)c2ncccc2c1` (stereo not given), `COc1ccc(C2NC(=S)N3C(c4ccc(OC)c(OC)c4)NC(=S)N23)cc1OC` (stereo not given) is lower in “activity, negative = cytotoxicity” value: -16.5% for the first, -22.2% for the second.

Going from `CS(=O)(=O)OCCCNCCCOS(C)(=O)=O` to `O=C(Nc1ccc(/C=C/c2ccc(NC(=O)c3cc(S(=O)(=O)O)c4cccnc4c3O)cc2S(=O)(=O)O)c(S(=O)(=O)O)c1)c1cc(S(=O)(=O)O)c2cccnc2c1O`, the “activity, negative = cytotoxicity” value falls from 15.6% to 3.2%.

For `O=P(O)(O)C(O)(Cc1cnc2ccccn12)P(=O)(O)O`, the “activity, negative = cytotoxicity” value was 12.5%.

In the case of `NC(=S)N=Nc1ccc(NN=C(N)N)cc1`, the Potency is reported as 26.6 µM (active).
For `CC(=C\c1ccccc1)/C=C1/SC(=S)N(CC(=O)O)C1=O`, the Potency was 21.1 µM (active).
With `CCCCCCOc1ccc(C(=N)N(CCCC)CCCC)c2ccccc12` the Potency was 23.7 µM (active).
In the case of `CN=C1C=CC(=C(c2ccc(N(C)C)cc2)c2ccc(N(C)C)cc2)C=C1`, the Potency is reported as 4.73 µM (active).
